Bioassay records (PubChem)
Rows were chosen to be rich in hits. Some 8.7% of all compounds tested hit in one or more screens of this group.
Pf growth 48h = P. falciparum growth inhibition at 48 hours (one generation); 5.9% of 310,000 active; AID 504832; P. falciparum luciferase growth in erythrocytes, 48 h; Potency, µM (top dose mostly 28.7 µM), for inactives: at the top dose activity change, negative = inhibition, actives largely listed as inhibitors
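Cell-based growth assay: transgenic P. falciparum expressing firefly luciferase, cultured in red cells within RPMI 1640 containing 0.5% w/v Albumax, 24 mM bicarbonate and gentamycin. A drop in luciferase activity indicates inhibition.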
Vaccinia mCherry = vaccinia inhibition (mCherry reporter) | Vaccinia virus mCherry reporter infection, fluorescence | Potency, µM (titrated, usually from 36.5 µM), for the others: at the highest dose activity change, negative = inhibition, hits mostly inhibitors | 0.63% of 310,000 active | AID 720579; calls by dose curve; tested in A549 cells; also: nearly all actives have a fitted effect of over 35% in size
VACV Venus inh = inhibitors of vaccinia virus (Venus reporter); 0.46% of 330,000 active; Potency, µM (top dose mostly 36.5 µM), for inactives: at the top dose activity change, negative = inhibition, usual class: inhibitors; Vaccinia virus Venus reporter expression, fluorescence; calls by dose curve; tested in A549 cells; also: nearly all actives have a fitted effect of over 30% in size
AMA1-RON2 inh = AMA1-RON2 (P. falciparum) interaction inhibition; AlphaScreen AMA1-biotinylated RON2 peptide binding; 0.2% of 360,000 active; Potency, µM (highest dose often 58.2 µM), without a hit: at the highest dose activity change, negative = inhibition, hits mostly inhibitors; AID 720542;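 also: 0% = vehicle wells and -100% = peptide control; nearly all actives have a fitted effect of over 45% in size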
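AMA1 (3D7) with his tag at 25 nM final met compounds first, then biotinylated RON2 peptide at 25 nM; detection used donor plus acceptor beads, 10 µg/mL apiece, read by AlphaScreen after 30 min at room temperature.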
Pf growth 96h = inhibits malaria parasite growth, 96 h | P. falciparum luciferase reporter growth, 96 h | Potency, µM (top dose mostly 28.7 µM), for inactives: at the highest dose activity change, negative = inhibition, hits mostly inhibitors | 6.9% of 320,000 active
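Luminescence readout: decreased luciferase signal marks inhibited growth of reporter-expressing P. falciparum in infected red cells (2% hematocrit, 0.05% parasitemia final), exposed to compound two generations (96 h, 37 C, 5% CO2).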
The depositor's hits bear a star; i = inactive; ? = inconclusive; . = not tested or not shown; ! = not active in a repeat; [ ] = remark or other dose. Unless noted, calls follow the shape of the dose curve; as a rule, active = well fitted curve in the direction sought with a large enough effect; inconclusive = small, poorly fitted or top-dose-only effect, or another doubt; inactive = no such curve, though single readings can be large; an effect the other way counts as inactive or inconclusive. Unless noted, % is scaled to controls: 0 for no effect and ±100 for the full control effect; potency is read from the fitted curve at half-maximal effect.

SMILES	Pf growth 48h	Vaccinia mCherry	VACV Venus inh	AMA1-RON2 inh	Pf growth 96h
O=C(Cn1c2[n+](c3ccc(C(F)(F)F)cc31)CCCCC2)c1cccc([N+](=O)[O-])c1	14.7µM*	.	.	2.3%	13.1µM*
CCOC(=O)Cn1c(=O)cc(C(F)(F)C(F)(F)F)c2c(C)nn(CC)c21	.	-9.4%	-2.6%	.	.
COc1cccc(/C=N/NC(=O)C(=O)Nc2ccccc2OC(F)(F)C(F)F)c1O	?	10µM*	?	51.6%	-2.2%
CC1(C)c2ssc(=S)c2-c2ccccc2N1C(=O)c1ccco1	?	.	.	-2.9%	1.04µM*
O=C(C1=C[C@@H](C2CC2)C[C@@H](OCCCCO)O1)N1CCN(Cc2ccc3c(c2)OCO3)CC1	?	-12.4%	-2.8%	0.2%	?
COc1ccc(C(=O)NCCn2cc(SCC(=O)Nc3ccc4c(c3)OCCO4)c3ccccc32)cc1	.	-15.5%	-10.6%	.	.
CNC(=O)c1ccc(Nc2nnc(-c3ccc(C)c(S(=O)(=O)N4CCOCC4)c3)c3ccccc23)cc1	.	-11.4%	-10.8%	.	.
Cn1c(=O)n(C)c2cc(S(=O)(=O)N3CCOCC3)ccc21	-9.5%	.	.	-2.7%	.
COc1cccc(NC(=O)Cn2c(=O)n(Cc3ccc4c(c3)OCO4)c(=O)c3oc4ccccc4c32)c1	.	-3.6%	-5.1%	.	.
O=C(O)c1ccc(NC2=C(N3CCOCC3)C(=O)c3ccccc3C2=O)cc1	-11.6%	-9.4%	5.5%	14.7%	-5.1%
Oc1ccc(-c2nc3ccccc3s2)c(O)c1	171.5%	-21.2%	-23.3%	0.3%	86.4%
CN(C)S(=O)(=O)c1ccc(NC(=O)N2CCN(c3cccc(C(F)(F)F)c3)CC2)cc1	11.7µM*	.	.	-20.0%	11.7µM*
CCOc1cccc(C(=O)NC(=S)Nc2cccnc2)c1	38.6%	-17.9%	-14.7%	-0.7%[2.32 µM]	2.62µM*
COc1ccc(/C=N/NC(=O)c2ccncc2)cc1CN1CCN(c2ccc(F)cc2)CC1	-2.4%	-4.2%	-16.2%	-19.9%	3.7µM*
O=C(Cn1ncc2c(=O)oc3ccccc3c21)NCCC1=CCCCC1	-7.6%	-21.5%	-15.5%	10.7%	9.28µM*
CCN(CC)S(=O)(=O)c1cc(NC(=O)C(C)N2CCN(Cc3ccc4c(c3)OCO4)CC2)ccc1C (centres undefined)	?	-24.8%	?	-4.4%	?
Cc1nc2cc(C(F)(F)F)ccc2n1C1CCN(Cc2nnnn2CCc2ccccc2)CC1	13.1µM*	.	?	-2.3%	-0.5%
Cc1[nH]c2ccc(C(=O)NCCCN3CCN(C)CC3)cc2c1C	-14.2%	.	.	7.8%	11.7µM*
Cc1cccc(-n2nc(C)c(C(=O)Nc3cc(C)ccc3C)c2-n2cccc2)c1	.	-11.6%	-20.8%	.	.
COc1cc(C2CC(=O)Nc3cc(C)c(C)cc32)cc(OC)c1OC (centres undefined)	-26.1%	?	-18.9%	-0.5%	?
Cc1cccc(N=C2CSC(=O)N2)c1	-19.1%	-14.5%	-2.1%	2.8%	31.3%
CCOc1cccc(=O)c2c(C)n(Cc3ccco3)c(C)c12	9.28µM*	.	.	13.1%	?
CCCn1c2ccccc2c2cnn(CC(=O)NCCc3ccc(S(N)(=O)=O)cc3)c(=O)c21	.	0.2%	5.9%	.	.
Cc1c(C(=O)NCc2ccc(F)cc2)sc2ncnc(NCC3CCCO3)c12 (centres undefined)	.	-18.6%	-5.7%	.	.
O=C(Nc1ccc(Cl)cc1)c1ccco1	131.4%	?	-4.3%	-4.7%	5.22µM*
SMILES	Pf growth 48h	Vaccinia mCherry	VACV Venus inh	AMA1-RON2 inh	Pf growth 96h
COC(=O)C1=CN(c2cccc(C)c2)C=C(C(=O)OC)C1c1cc(OC)c(O)c([N+](=O)[O-])c1	8.28µM*	.	.	?	?
COc1ccc(N2CCN(CCCNC(=O)C(=O)c3c(C)[nH]c4ccccc34)CC2)cc1	5.22µM*	-11.5%	-13.0%	?	?
Cc1cc(C)c2c(CC(=O)Nc3c(C(=O)c4ccc(F)cc4)oc4ccccc34)coc2c1	.	-7.2%	-4.6%	.	.
O=C1c2oc3ccccc3c(=O)c2C(c2cccc(Br)c2)N1Cc1ccco1 (centres undefined)	3.7%	.	.	0.0%	0.37µM*
O=C(c1ccco1)N1CCN(C(=O)N2c3ccccc3Sc3ccccc32)CC1	11.7µM*	?	?	-19.1%	?
COc1ccc(-c2[nH]ncc2-c2ccc3c(c2)OCCO3)c(O)c1	?	.	-25.2%	16.9%	38.3%
CCOC(=O)c1sc(-c2ccccc2)cc1NC(=O)Nc1ccccc1	0.0%	?	?	-5.0%[11.6 µM]	?
CC(C)(Oc1ccc(Br)cc1)C(=O)Nc1cc(-c2nc3ccccc3[nH]2)ccc1Cl	.	-23.0%	-21.1%	.	.
O=C(CCl)Nc1ccccc1Sc1ccccc1	.	-14.7%	-7.6%	-15.9%	9.28µM*
O=S(=O)(Nc1ccc(O)c2ccccc12)c1ccc(Br)cc1	4.65µM*	.	.	.	?
CCN(CC)c1ccc2cc(-c3nc(-c4cccs4)no3)c(=O)oc2c1	.	-11.6%	15.8%	.	.
CCOc1ccc(C(=O)Oc2c(Sc3ccccc3)c(C)nn2C(C)(C)C)cc1OCC	.	-23.2%	-15.0%	.	.
CN(C)C(CNC(=O)CSc1nc2sc3c(c2c(=O)n1C)CCCC3)c1ccccc1 (centres undefined)	?	.	.	38.0%	11.7µM*
CCCCN(CCCC)CCNC(=O)Cn1nc(C)n2c(cc3sccc32)c1=O	.	6.3%	-4.8%	.	.
CCC(=O)Nc1nc2ccccc2n1Cc1ccccc1Cl	3.29µM*	.	.	73.6%	2.94µM*
COc1ccc(NC(=O)c2oc3c(c2C)-c2nn(Cc4c(F)cccc4Cl)cc2CC3)c(OC)c1	.	-8.4%	-6.2%	.	.
O=[N+]([O-])c1cnn(-c2nc(-c3cccs3)cc(C(F)(F)F)n2)c1	10.4µM*	-2.2%	-3.2%	-8.5%	?
Cc1cc(O)cc2c1O[C@](C)(CCC(=O)O)CC2	.	i	-14.0%	.	.
COc1ccccc1/C=N/NC(=O)c1cccc(OC(F)(F)C(F)F)c1	1.9%	-18.3%	-2.2%	-0.4%	5.8%
C/C(=N\Nc1nc2ccccc2[nH]1)c1ccc([N+](=O)[O-])cc1	0.185µM*	i	-7.7%	0.0%	0.0657µM*
COc1cccc(NC(=S)N(CCc2ccc(OC)c(OC)c2)Cc2ccccn2)c1	?	i	-11.3%	48.6%	?
COc1ccc(C(=O)c2nccc3cc(OC)c(OC)cc23)cc1OC	1.17µM*	-11.2%	-2.5%	6.1%[11.6 µM]	0.738µM*
COc1cccc(/C=N/NC(=O)C[n+]2ccccc2)c1O	?	-17.5%	-5.7%	-42.7%	5.86µM*
CN1CCc2c(sc3c2c(=O)n(-c2cccc(Cl)c2)c2nncn32)C1	.	-6.3%[1.46 µM]	-0.4%	0.0%	.
COc1cc(N(C(=O)Cc2cccs2)C(C(=O)NC2CCCCC2)c2cccc(OC)c2OC)ccc1-n1cnnn1 (centres undefined)	10.4µM*	i	-14.5%	-2.7%	-25.4%
CCC[C@@H]1C[C@@H](C(=O)N[C@@H]([C@H]2O[C@H](SC)[C@H](O)[C@@H](O)[C@H]2O)[C@@H](C)O)N(C)C1	2.69µM*	.	.	.	0.169µM*
CCCCCCC[n+]1ccc(/C=C/c2c[nH]c3ccccc23)c2ccccc21	.	i	i	.	.
